PubChem BioAssay AID1159580 (chemical genetic matrix, 2015)
Out of some 5,500 compounds screened, about 2,000 (36%) were called active. Inconclusive results (about 18%) are left out. Cut-off read from the data, not from the text of the source: active = normalized growth mostly below about 0.91 (no sharp cut-off); inconclusive = no clear call, values can overlap the other calls; inactive = mostly above about 0.92. Some of the results follow.

Assay: chemical genetic growth profiling, strain panel (AID 1159580);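 note: tested at 20 µM; growth read once vehicle control cultures reached saturation at 30 °C; 1 = growth at the plate median or of vehicle wells; lower values mean less growth of the strain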
Details: growth OD

Measured: normalized growth

COc1cc([C@@H]2c3cc4c(cc3[C@H](O)[C@H]3COC(=O)[C@@H]23)OCO4)cc(OC)c1OC
inactive: S. cerevisiae deletion strains, locus YKL009W, strain mrt4, active compounds read low 1 | S. cerevisiae deletion strains, locus YKL068W, active compounds read low 0.977 | S. cerevisiae deletion strains, locus YKL085W, strain MDH1 (second series), active compounds read low 1 | S. cerevisiae deletion strains, locus YKL085W, strain MDH1, active compounds read low 1 | S. cerevisiae deletion strains, locus YKL160W, strain elf1, active compounds read low 1.02 | S. cerevisiae deletion strains, locus YKR001C, strain vps1, active compounds read low 0.978 | S. cerevisiae deletion strains, locus YKR026C, strain gcn3, active compounds read low 1.02 | S. cerevisiae deletion strains, locus YKR091W, strain srl3, active compounds read low 1.02 | S. cerevisiae deletion strains, locus YLL001W, strain dnm1, active compounds read low 1.01 | S. cerevisiae deletion strains, locus YLL026W, active compounds read low 1.01 | S. cerevisiae deletion strains, locus YLL041C, strain sdh2, active compounds read low 1.02 | S. cerevisiae deletion strains, locus YLR027C, strain aat2, active compounds read low 1.03 | S. cerevisiae deletion strains, locus YLR039C, strain RIC1, active compounds read low 0.996 | S. cerevisiae deletion strains, locus YLR058C, strain SHM2, active compounds read low 1.01 | S. cerevisiae deletion strains, locus YLR102C, strain apc9, active compounds read low 0.984 | S. cerevisiae deletion strains, locus YLR113W, strain HOG1, active compounds read low 0.997 | S. cerevisiae deletion strains, locus YLR221C, strain rsa3, active compounds read low 0.999 | S. cerevisiae deletion strains, locus YLR258W, strain gsy2, active compounds read low 1.02 | S. cerevisiae deletion strains, locus YLR262C, strain YPT6 (second series), active compounds read low 1.04 | S. cerevisiae deletion strains, locus YLR262C, strain YPT6, active compounds read low 0.991 | S. cerevisiae deletion strains, locus YLR268W, strain sec22, active compounds read low 0.971 | S. cerevisiae deletion strains, locus YLR320W, strain mms22, active compounds read low 1.01 | S. cerevisiae deletion strains, locus YLR330W, strain CHS5, active compounds read low 0.998 | S. cerevisiae deletion strains, locus YLR342W, strain FKS1 (second series), active compounds read low 1.02 | S. cerevisiae deletion strains, locus YLR342W, strain FKS1, active compounds read low 1.02 | S. cerevisiae deletion strains, locus YLR357W, strain rsc2, active compounds read low 1.02 | S. cerevisiae deletion strains, locus YLR370C, strain arc18, active compounds read low 1.03 | S. cerevisiae deletion strains, locus YLR371W, strain rom2, active compounds read low 0.972 | S. cerevisiae deletion strains, locus YLR384C, strain iki3, active compounds read low 1.02 | S. cerevisiae deletion strains, locus YLR418C, strain cdc73, active compounds read low 1.05 | S. cerevisiae deletion strains, locus YML016C, strain PPZ1, active compounds read low 0.997 | S. cerevisiae deletion strains, locus YML032C, strain rad52, active compounds read low 1.02 | S. cerevisiae deletion strains, locus YML120C, strain ndi1, active compounds read low 1.01 | S. cerevisiae deletion strains, locus YML124C, strain tub3, active compounds read low 0.993 | S. cerevisiae deletion strains, locus YMR058W, strain fet3, active compounds read low 1.02 | S. cerevisiae deletion strains, locus YMR078C, strain ctf18, active compounds read low 0.991 | S. cerevisiae deletion strains, locus YMR125W, strain sto1, active compounds read low 1.02 | S. cerevisiae deletion strains, locus YMR129W, active compounds read low 1.02 | S. cerevisiae deletion strains, locus YMR205C, strain PFK2, active compounds read low 1.02 | S. cerevisiae deletion strains, locus YMR223W, strain ubp8, active compounds read low 1.01 | S. cerevisiae deletion strains, locus YMR231W, strain pep5, active compounds read low 1.03 | S. cerevisiae deletion strains, locus YMR263W, strain SAP30, active compounds read low 1.01 | S. cerevisiae deletion strains, locus YMR307W, strain GAS1, active compounds read low 1.05 | S. cerevisiae deletion strains, locus YNL067W, strain RPL9B, active compounds read low 1.01 | S. cerevisiae deletion strains, locus YNL071W, strain lat1, active compounds read low 1.02 | S. cerevisiae deletion strains, locus YNL153C, strain GIM3, active compounds read low 1.03 | S. cerevisiae deletion strains, locus YNL183C, strain NPR1, active compounds read low 0.904 | S. cerevisiae deletion strains, locus YNL209W, strain ssb2, active compounds read low 1.01 | S. cerevisiae deletion strains, locus YNL233W, strain BNI4, active compounds read low 1.01 | S. cerevisiae deletion strains, locus YNL248C, strain rpa49, active compounds read low 1.01 | S. cerevisiae deletion strains, locus YNL250W, strain rad50, active compounds read low 0.95 | S. cerevisiae deletion strains, locus YNL271C, strain bni1, active compounds read low 0.993 | S. cerevisiae deletion strains, locus YNL298W, strain CLA4, active compounds read low 0.997 | S. cerevisiae deletion strains, locus YNL307C, strain MCK1, active compounds read low 0.992 | S. cerevisiae deletion strains, locus YNL322C, strain KRE1 (second series), active compounds read low 1.01 | S. cerevisiae deletion strains, locus YNL322C, strain KRE1, active compounds read low 1 | S. cerevisiae deletion strains, locus YNR049C, strain mso1, active compounds read low 1.02 | S. cerevisiae deletion strains, locus YNR052C, strain pop2, active compounds read low 1.01 | S. cerevisiae deletion strains, locus YOL012C, strain htz1 0.992 | S. cerevisiae deletion strains, locus YOL147C, strain pex11, active compounds read low 0.993 | S. cerevisiae deletion strains, locus YOR001W, strain rrp6, active compounds read low 1.04 | S. cerevisiae deletion strains, locus YOR061W, strain CKA2, active compounds read low 1 | S. cerevisiae deletion strains, locus YOR069W, strain VPS5, active compounds read low 0.991 | S. cerevisiae deletion strains, locus YOR070C, strain gyp1, active compounds read low 1.02 | S. cerevisiae deletion strains, locus YOR080W, strain dia2, active compounds read low 1.03 | S. cerevisiae deletion strains, locus YOR083W, strain WHI5, active compounds read low 1.02 | S. cerevisiae deletion strains, locus YOR106W, strain vam3, active compounds read low 1.04 | S. cerevisiae deletion strains, locus YOR136W, strain idh2, active compounds read low 0.98 | S. cerevisiae deletion strains, locus YOR144C, strain elg1, active compounds read low 1 | S. cerevisiae deletion strains, locus YOR184W, strain ser1, active compounds read low 0.999 | S. cerevisiae deletion strains, locus YOR231W, strain MKK1, active compounds read low 0.996 | S. cerevisiae deletion strains, locus YOR265W, strain rbl2, active compounds read low 1.02 | S. cerevisiae deletion strains, locus YOR270C, strain vph1, active compounds read low 1.03 | S. cerevisiae deletion strains, locus YOR290C, strain snf2, active compounds read low 1.01 | S. cerevisiae deletion strains, locus YOR316C, strain cot1, active compounds read low 0.995 | S. cerevisiae deletion strains, locus YPL051W, strain arl3, active compounds read low 1.02 | S. cerevisiae deletion strains, locus YPL055C, strain LGE1, active compounds read low 1.02 | S. cerevisiae deletion strains, locus YPL078C, strain atp4, active compounds read low 1.02 | S. cerevisiae deletion strains, locus YPL106C, strain sse1, active compounds read low 1 | S. cerevisiae deletion strains, locus YPL240C, strain hsp82, active compounds read low 1.02 | S. cerevisiae deletion strains, locus YPL241C, strain CIN2, active compounds read low 1 | S. cerevisiae deletion strains, locus YPL256C, strain CLN2, active compounds read low 0.967 | S. cerevisiae deletion strains, locus YPR119W, strain clb2, active compounds read low 0.986 | S. cerevisiae deletion strains, locus YPR141C, strain kar3, active compounds read low 0.988 | S. cerevisiae deletion strains, locus YPR163C, strain tif3, active compounds read low 0.996 | S. cerevisiae deletion strains, locus YPR167C, strain met16, active compounds read low 0.989 | S. cerevisiae deletion strains, strain wtn01, active compounds read low 0.945 | S. cerevisiae strains, strain wild type, active compounds read low 1.02
